Bioassay records as filed in PubChem.
RMI FANCM FP – disruptors of RMI1/RMI2 association with MM2 peptide – biochemical, fluorescence polarization, human, primary screen; RMI core complex with F-MM2 peptide; stronger effect = lower value; FP signal (polarization) at 33 µM; actives 0.58% (n = 70,000); in the data active = FP signal below about 40
Active calls of the source: *; ! = a repeat was not active. Many of the other results were omitted from the sample, so hits are more common in it than they were.

SMILES	RMI FANCM FP
CC(=O)OC1CCC2(C)C(CCC3C2CCC2(C)C(OC(C)=O)CCC32)C1 (configuration not stated)	62
COC(=O)[C@]1(C)CC[C@]2(C)CC[C@]3(C)C4=CCc5c(cc(O)c(O)c5C)[C@]4(C)CC[C@@]3(C)C2C1 (some centres not stated)	13*
Cc1ccccc1Cn1cccc(C(=O)Nc2cccc(Cl)c2Cl)c1=O	10*
CCN(CC)CCN(C(=O)Cc1cccc2ccccc12)c1nc2cc3c(cc2s1)OCO3	79
CCN(CC)C(=O)N[C@@H]1C=C2c3cccc4[nH]cc(c34)C[C@H]2N(C)C1	47
Cc1cc(C)c2sc(N(CCN(C)C)C(=O)COc3ccccc3)nc2c1	71
C[C@]12CC[C@H](O)CC1=CC[C@@H]1[C@@H]2CC[C@@]2(C)[C@H]1CC[C@]2(C)O	55
CC12CCC(O)CC1CCC1C2[C@H](O)CC2(C)C(C3=CC(=O)OC3)CCC12O (some centres not stated)	60
COc1ccc(CN2CCNCC2CCO)cc1C (configuration not stated)	56
Cc1nnc(N)n1N	65
CC(C)(O)[C@@H]1[C@H]2OC(=O)[C@@H]1[C@]1(O)C[C@H]3O[C@]34C(=O)O[C@H]2[C@]14C (tested in a mixture with another compound)	30*
CC(C)(C)C(=O)NC(Sc1ccnc(SC(NC(=O)C(C)(C)C)C(Cl)(Cl)Cl)n1)C(Cl)(Cl)Cl (configuration not stated)	60
CC(=O)O[C@@H]1CC[C@]2(C)C3CC[C@]4(C)C(=O)CCC4C3CC[C@H]2C1 (some centres not stated)	64
Cc1ccc2nc(NC(=O)c3cccn(Cc4c(F)cccc4Cl)c3=O)sc2c1	53
O=C(Nc1ccc(Br)cc1F)c1cccn(Cc2ccccc2Cl)c1=O	76
NCCc1cccc(O)c1	19*
COc1ccc(-c2csc(CN3CCN(C(=O)COc4ccccc4)CC3)n2)cc1	62
C[C@@H]1CC[C@@]2(OC1)OC1C(O)C3C4CC[C@H]5C[C@H](O[C@@H]6O[C@H](CO)[C@H](O[C@@H]7O[C@H](CO)[C@@H](O)[C@H](O[C@@H]8OC[C@@H](O)[C@H](O)[C@H]8O)[C@H]7O[C@@H]7O[C@H](CO)[C@H](O)[C@H](O[C@@H]8O[C@H](CO)[C@@H](O)[C@H](O)[C@H]8O)[C@H]7O)[C@H](O)[C@H]6O)[C@H](O)C[C@]5(C)C4CC[C@]3(C)C1[C@@H]2C (some centres not stated)	59
C[C@@H]1C(=O)O[C@H]2[C@H]1CC[C@@]1(C)C=CC(=O)[C@@]3(C)O[C@@]213	31*!
CC[C@@H](CO)NC(=O)[C@@H]1C=C2c3cccc4[nH]cc(c34)C[C@H]2N(C)C1	4*!
CC[C@@H](CO)NC(=O)[C@@H]1C=C2c3cccc4c3c(cn4C)C[C@H]2N(C)C1	37
COc1cc2c(cc1OC)[C@@H]1C(=O)c3ccc4c(c3O[C@@H]1CO2)CC(C(C)C)O4 (some centres not stated)	55
NC(=O)C1CCN(CC(=O)Nc2ccc(Cl)cc2C(=O)c2ccccc2Cl)CC1	82
O=C(CCCCl)Nc1ccc(S(=O)(=O)N2CC3CC(C2)c2cccc(=O)n2C3)cc1 (configuration not stated)	68
Fc1cc(F)c2nc(N3CCNCC3)sc2c1	72
SMILES	RMI FANCM FP
Cc1ccccc1Cn1cccc(C(=O)Nc2ccc([N+](=O)[O-])cc2C#N)c1=O	64
O=C(c1ccccc1OCc1ccccc1)[C@@H]1[C@H](c2ccc([N+](=O)[O-])cc2)N1C1CCCCC1 (some centres not stated)	61
Clc1cccc2sc(N3CCNCC3)nc12	71
O=c1ccsn1-c1cccc(Cl)c1F	49
NCCN1CCN(c2ccccc2F)CC1	71
O=C(/C=C/c1cccs1)C(=O)Nc1ccc(Br)cc1C(=O)c1ccccc1Cl	30*
CC[C@@]1(O)C[C@H](O[C@H]2C[C@H](N(C)C)[C@H](O)[C@H](C)O2)c2c(cc3c(c2O)C(=O)c2c(O)ccc(O)c2C3=O)[C@H]1C(=O)OC	55
O=C(CN1C(=O)CCC1=O)C(=O)Nc1ccc(Br)cc1C(=O)c1ccccc1Cl	50
CC(C)(O)[C@@H]1[C@H]2OC(=O)[C@@H]1[C@]1(O)C[C@H]3O[C@]34C(=O)O[C@H]2[C@]14C	53
C/C(=C\c1ccccc1Cl)[N+](=O)[O-]	52
